Compound activity (PubChem)
CYP2C9 activ: increases human cytochrome P450 2C9 activity | P11712 | recombinant CYP2C9, luciferin-H conversion, luminescence; hits give high values; factor 1 = untreated enzyme, 0 = blocked | activation factor at 5 µM | actives 1.4% (n = 96,000) | AID 1024;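 active = activation factor of 2 or more for CYP2C9 at a 5 µM dose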
Target sequence (P11712 whole entry, looked up): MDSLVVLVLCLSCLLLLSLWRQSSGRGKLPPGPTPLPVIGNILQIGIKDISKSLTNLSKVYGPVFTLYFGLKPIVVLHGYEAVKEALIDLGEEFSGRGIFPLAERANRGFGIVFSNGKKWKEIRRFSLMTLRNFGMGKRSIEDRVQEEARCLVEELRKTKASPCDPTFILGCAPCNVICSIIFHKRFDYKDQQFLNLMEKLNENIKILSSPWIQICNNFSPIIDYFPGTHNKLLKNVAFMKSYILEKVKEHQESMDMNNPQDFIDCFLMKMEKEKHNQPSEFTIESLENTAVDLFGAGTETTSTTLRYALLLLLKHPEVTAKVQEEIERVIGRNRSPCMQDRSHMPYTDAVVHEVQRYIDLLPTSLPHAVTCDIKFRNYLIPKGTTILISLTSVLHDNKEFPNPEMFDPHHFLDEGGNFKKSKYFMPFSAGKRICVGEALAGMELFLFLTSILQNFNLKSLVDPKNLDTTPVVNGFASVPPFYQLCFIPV
CYP2C19 activ: activators of human cytochrome P450 2C19; recombinant CYP2C19, luciferin-H EGE luminescence; hits give high values; 0 = fully inhibited enzyme, 1 = untreated enzyme; 96,000 tested, under 10 active; activation factor at 5 µM; P33261;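 active = activation factor of at least 2 at 5 µM in the primary screen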
CYP2C19 inhib: inhibitors of human CYP2C19. P33261. CYP2C19 Supersomes, luciferin-H EGE luminescence, 30 min. inhibition, % at 5 µM. actives 21% (n = 96,000). AID 778;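 active = CYP2C19 inhibition above a set limit at 5 µM in the primary screen, cut at about 50% in these data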
sEH act: soluble epoxide hydrolase (human) activation. purified human sEH enzymatic activity, activator screen. activation, % at 2 µM. AID 717. actives 0.04% (n = 91,000). P34913; in the data active = activation above about 37%
sEH inhibitor: blocks human soluble epoxide hydrolase activity. actives 0.34% (n = 91,000). AID 707. inhibition, % at 2 µM. recombinant human sEH enzymatic activity assay; in the data active = inhibition above about 80%
CYP2C9 inhib: blocks human cytochrome P450 2C9; P11712; CYP2C9 Supersomes, luciferin-H conversion, luminescence; inhibition, % at 5 µM; actives 20% (n = 96,000); AID 777;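 active = blocking of liver enzyme CYP2C9 beyond about 50% at 5 µM, limit read from the data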
Large screens that a line does not name were inactive. The list is not random: actives were taken first. Their share in the collection is about 27%.

CN(c1cccc(Cl)c1)S(=O)(=O)c1cccc(C(=O)NC2=NCCS2)c1	CYP2C19 inhib 74, CYP2C9 inhib 82
CCOc1ccc2[nH]c(=O)c(CN(CCc3ccccc3)C(=O)c3cnccn3)cc2c1	CYP2C19 inhib 51 (no result: sEH act, sEH inhibitor)
CC1(C)Cc2c(cnn2-c2ccccc2)C(=O)/C1=N\NC(=O)c1ccccc1O	CYP2C19 inhib 51.1
O=c1c2ccccc2nnn1CSc1ccc2c(c1)OCCO2	CYP2C19 inhib 94, CYP2C9 inhib 55
O=C(c1ccc(Cl)cc1)C1CCN(C(=O)C2CC2)CC1	CYP2C19 inhib 83
O=C(c1cc(-c2ccco2)on1)N1CCN(c2ccccc2)CC1	CYP2C19 inhib 84, CYP2C9 inhib 87 (no result: sEH act, sEH inhibitor)
N#Cc1c(N)nc(SCC(=O)NCCc2ccccc2)c(C#N)c1-c1cccs1	none
O=C(NNC(=O)c1ccc(SCC2CCCO2)c([N+](=O)[O-])c1)c1ccc(F)cc1 (centres undefined)	none
Cc1ccccc1Cn1nc(C)c(NC(=O)c2noc3c2CCc2ccccc2-3)c1C	CYP2C19 inhib 58, CYP2C9 inhib 79
CC1CC(C)CN(c2oc(-c3ccccc3Cl)nc2C#N)C1 (centres undefined)	none
Cc1cc(OCCSc2nnc(-c3cccs3)n2C)ccc1Cl	CYP2C19 inhib 62 (no result: sEH act, sEH inhibitor)
CSc1nc2ccc(NS(=O)(=O)c3ccc(Cl)s3)cc2s1	CYP2C19 inhib 100, CYP2C9 inhib 100
CC1CN(S(=O)(=O)c2ccc(-c3nc4ccccc4s3)cc2)CC(C)O1 (centres undefined)	none (no result: sEH act, sEH inhibitor)
C=CCn1c(N)c(C(=O)OCCC)c2nc3ccccc3nc21	CYP2C19 inhib 77, CYP2C9 inhib 69
c1ccc(Cc2nnc3sc(-c4cccs4)nn23)cc1	CYP2C19 inhib 59.9, CYP2C9 inhib 54.8
COc1ccc(CNC(=O)/C=C/c2cc([N+](=O)[O-])ccc2OC(F)F)cc1OC	CYP2C9 activ 2.1
Cc1nc(NCC2CCCO2)c2nnn(Cc3ccccc3Cl)c2n1 (centres undefined)	CYP2C9 activ 2.2, CYP2C19 inhib 56.3 (no result: sEH act, sEH inhibitor)
Cc1ccc2[nH]c3c(c2c1)CCC3=O	none
COc1ccc(-c2nc(NC(=O)c3cc(C(C)(C)C)nn3C)sc2C)cc1	none
CCOC(=O)c1cc(C)n(-c2ccc(OC)c(OC)c2)c1C	CYP2C19 inhib 87.5, CYP2C9 inhib 63.4 (no result: sEH act, sEH inhibitor)
CCc1nc(SCC(=O)Nc2cc(C)on2)c2c(C)c(C)sc2n1	none (no result: sEH act, sEH inhibitor)
CCCCNC(=O)Nc1nnc(-c2ccc(Cl)cc2)o1	none
CC(=O)c1ccc(N2CCN(C(=O)C3(S(=O)(=O)c4ccc(Cl)cc4)CC3)CC2)cc1	none
CCn1c(SCC(=O)N2CCN(c3cccc(Cl)c3)CC2)nc2ccccc2c1=O	none (no result: CYP2C9 activ, CYP2C19 activ, CYP2C19 inhib, CYP2C9 inhib)
CN1/C(=C\C(=O)c2ccco2)c2ccccc2CC1(C)C	none
c1ccc(Cc2nnc3sc(-c4cccnc4)nn23)cc1	CYP2C19 inhib 98.4, CYP2C9 inhib 63.5
N#C/C(=C\c1ccc(-c2cccc(Cl)c2)o1)C(=O)Nc1cccc2cccnc12	none
N#CC1=C(N)Oc2c(oc(CO)cc2=O)C1c1cccs1 (centres undefined)	none
CSc1cccc(NC(=O)CN(c2cc(C)ccc2C)S(C)(=O)=O)c1	CYP2C19 inhib 84.8, CYP2C9 inhib 55.7
CCC(C(=O)NC1CCCC1)N(C(=O)Cn1nnc(-c2ccc(OC)c(OC)c2)n1)C1CCCCC1 (centres undefined)	CYP2C19 inhib 72.1, CYP2C9 inhib 52.2
COc1cccc(NC(=O)c2ccc3c(c2)N(CC(=O)N2CCCCC2)C(=O)C(C)(C)O3)c1	CYP2C9 inhib 64
COc1ccc(CCNc2nc(-c3sc(C)nc3C)cs2)cc1OC	none
Cc1cccc2cc(CN(Cc3cccs3)C3(c4nnnn4C4CCCC4)CCCC3)c(=O)[nH]c12	none
COc1ccc2[nH]c(=O)c(CN(Cc3cccnc3)C(=O)Nc3ccccc3)cc2c1	CYP2C19 inhib 88, CYP2C9 inhib 88 (no result: sEH act, sEH inhibitor)
COc1ccc(Cl)cc1Nc1nc(-c2sc(NC(=O)CC(C)C)nc2C)cs1	CYP2C9 inhib 52
CN(C)c1nc(SCCOC(=O)Nc2ccccc2)nc(N(C)C)n1	CYP2C19 inhib 99, CYP2C9 inhib 68
CCN(Cc1cc2ccccc2[nH]c1=O)C(=O)C(C)C	none
CCCC1c2ccc(C)n2CCN1C(=O)Nc1ccc(F)cc1 (centres undefined)	none
COc1ccc(-c2nc(CSCC(=O)N3CCN(C4CCCCC4)CC3)c(C)o2)cc1OC	none (no result: CYP2C9 activ, CYP2C19 activ, CYP2C19 inhib, CYP2C9 inhib)
CC(Oc1ccc(Cl)cc1Cl)c1nc(-c2ccc(NC(=O)c3cccnc3)cc2)no1 (centres undefined)	CYP2C19 inhib 64, CYP2C9 inhib 96
N#Cc1ccc(CSc2nnc(NC(=O)C3CCCO3)s2)cc1 (centres undefined)	none
CC(C)(C)NC(=O)c1ccncc1	none
Cc1ccc(N(CC(O)CN(C)C)S(=O)(=O)c2ccccc2)cc1 (centres undefined)	none
CC1Cc2cc(-c3csc(NC(=O)Cc4ccccc4)n3)ccc2N1S(C)(=O)=O (centres undefined)	CYP2C9 inhib 58.1
Cc1cc(=O)[nH]c(SCC(=O)Nc2ccc(Cl)cn2)n1	none
Cc1cc(C)c(C(N)=O)c(SCC(=O)c2ccc(Cl)cc2)n1	none
COCCNC(=O)C1c2ccccc2C(=O)N(CCOC)C1c1ccc(F)cc1 (centres undefined)	none
CCn1c(COc2ccccc2C)nnc1SCC(=O)CC(=O)Nc1ccccc1	CYP2C9 inhib 54.8
CCCCN(CC)Cc1ccc(CNC(=O)Nc2ccc(F)cc2)o1	none
Cc1ccc(NC(=O)c2ccccc2)cc1OC(=O)c1ccccc1	none
Cc1nnc2c3ccccc3c(-c3cccc4ccccc34)nn12	CYP2C19 inhib 61
CCC(C)NC(=O)c1csc2c1CCCCC2 (centres undefined)	none
O=C(c1cccs1)N1CCN(S(=O)(=O)c2ccccc2)CC1	CYP2C19 inhib 97, CYP2C9 inhib 70
C=CCn1c(=O)c2ccccc2n2c(SCc3nnc(-c4ccccc4Br)o3)nnc12	CYP2C19 inhib 65.7, CYP2C9 inhib 64.5 (no result: sEH act, sEH inhibitor)
COc1ccc(N(CC(=O)NCCC2=CCCCC2)S(C)(=O)=O)cc1	CYP2C19 inhib 56.9, CYP2C9 inhib 68.9
CCC(c1nnnn1C(C)(C)CC)N(CCCO)Cc1cc2cccc(C)c2[nH]c1=O (centres undefined)	CYP2C19 inhib 71, CYP2C9 inhib 75 (no result: sEH act, sEH inhibitor)
O=C(c1cccs1)N1CCN(S(=O)(=O)N2CCCCC2)CC1	none
Cc1ccc(Cn2ccc(NC(=O)c3cc(C)on3)n2)cc1	CYP2C19 inhib 70.1, CYP2C9 inhib 62.0
CCn1nc(NC(=O)c2cccnc2)c2cc3ccccc3nc21	CYP2C9 inhib 62.4
CCN1CCN(Cc2cc(=O)oc3ccc(Cl)cc23)CC1	none
Cn1c(=O)c2c(n(C)c1=O)=NC1(CCCCC1)N=2	none
CCOCCCNC(=O)c1ccc2c(c1)N(Cc1ccccc1)C(=O)CS2=O (centres undefined)	none
COc1ccc(Nc2nnc(Cc3ccccc3)c(=O)[nH]2)c(OC)c1	none
CCOC(=O)c1cnn(-c2ccccc2)c1-n1cccc1C(=O)C(=O)Nc1ccc(OC)cc1	CYP2C9 inhib 80
CC(=O)Oc1ccc2c(c1)cc(C)n2C	none (no result: CYP2C9 activ, CYP2C19 activ, CYP2C19 inhib, CYP2C9 inhib)
CSc1nncn1/N=C/c1ccccc1F	CYP2C9 inhib 58
O=C(COc1ccc(S(=O)(=O)N2CCc3ccccc32)cc1Cl)NCc1ccccn1	CYP2C19 inhib 94, CYP2C9 inhib 94
CC1CN(S(=O)(=O)c2cccs2)CC(C)O1 (centres undefined)	none
